In the library only some 1.5% were active in any assay of this set; here they are far more common.
hiPSC survival = hiPSC single-cell survival enhancement; ATPlite luminescence; 100% = ROCK inhibitor wells, 0% = DMSO; survival enhancement, % at 20 µM; 0.044% of 360,000 active; AID 602274; in the data active means survival enhancement above about 18%;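 further: cells exposed to compounds for 16 hours before the ATP read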
ANO1 block = mouse TMEM16A channel inhibition, primary screen | Q8BHY3 | HEK293 TMEM16A/YFP iodide influx fluorescence, ionomycin | normalized B-score (activity score, 25-100; higher = stronger inhibition) at 10 µM | 1.2% of 310,000 active;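 active means ratio plate-corrected score three or more library SD toward inhibition, starting fluorescence score within five deviations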;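 further: score derived from kinetic fluorescence span divided by baseline fluorescence per well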
TMEM16A act = activators or potentiators of mouse TMEM16A chloride channel. Q8BHY3. HEK293 TMEM16A/YFP-H148Q/I152L, iodide quench fluorescence; active compounds read low. B-score at 10 µM. 0.3% of 340,000 active;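 active means fluorescence-ratio B-score plate-corrected deviation score at least 3 library SD below zero, with starting fluorescence score within 5 deviations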;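 further: channel opened by trigger with iodide after compound preincubation; score built on the fluorescence ratio of max minus min over baseline; more negative score means more quench and so TMEM16A activation or potentiation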
ABCB6 inh MLPCN = inhibitors of human ABC transporter ABCB6; Q9NP58; K562-ABCB6 porphyrin accumulation, flow cytometry, 1 h; active compounds read low; fluorescence ratio to DMSO, % at 10 µM; 0.19% of 360,000 active;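 active means fluorescence ratio to DMSO below 75%, the collection mean minus 3 SD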;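 further: signal is porphyrin accumulated inside mitochondria; lower ratio means ABCB6 inhibition with less porphyrin fluorescence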
Target sequence (Q9NP58 whole entry, looked up): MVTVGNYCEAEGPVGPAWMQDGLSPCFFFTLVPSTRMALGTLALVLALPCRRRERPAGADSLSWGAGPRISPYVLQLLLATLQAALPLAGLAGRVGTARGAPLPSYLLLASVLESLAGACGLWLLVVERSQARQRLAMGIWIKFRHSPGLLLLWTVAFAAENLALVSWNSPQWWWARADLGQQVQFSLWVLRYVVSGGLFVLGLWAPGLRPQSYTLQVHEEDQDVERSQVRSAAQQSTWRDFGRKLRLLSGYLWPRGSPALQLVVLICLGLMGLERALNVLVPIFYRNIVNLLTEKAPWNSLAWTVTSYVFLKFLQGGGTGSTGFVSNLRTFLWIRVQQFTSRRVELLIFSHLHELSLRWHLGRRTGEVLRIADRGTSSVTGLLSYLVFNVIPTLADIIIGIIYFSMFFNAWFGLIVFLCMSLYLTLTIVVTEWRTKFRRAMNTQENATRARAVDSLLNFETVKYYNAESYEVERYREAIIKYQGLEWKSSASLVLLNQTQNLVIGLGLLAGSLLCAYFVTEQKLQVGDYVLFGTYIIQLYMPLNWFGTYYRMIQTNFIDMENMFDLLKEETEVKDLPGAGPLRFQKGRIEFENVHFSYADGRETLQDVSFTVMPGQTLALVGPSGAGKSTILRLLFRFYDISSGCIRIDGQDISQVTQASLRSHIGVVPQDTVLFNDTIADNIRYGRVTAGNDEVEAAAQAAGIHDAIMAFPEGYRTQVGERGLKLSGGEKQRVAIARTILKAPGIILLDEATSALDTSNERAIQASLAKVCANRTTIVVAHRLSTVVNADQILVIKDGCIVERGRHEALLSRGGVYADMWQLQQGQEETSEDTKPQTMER
DAGLB inh = diacylglycerol lipase beta (human) inhibition | 0.059% of 340,000 active | inhibition, % at 5.17 µM | Q8NCG7 | HEK293T DAGLB membrane lysate, EnzChek fluorogenic substrate; in the data active means inhibition above about 34%
A number is an active result; – = inactive; · = no result given.

SMILES	hiPSC survival	ANO1 block	TMEM16A act	ABCB6 inh MLPCN	DAGLB inh
O=C(NC(=S)Nc1ccc(-c2ccc(CO)o2)cc1)c1cccs1	–	100	–	–	·
CCOC(=O)c1cnc(-n2nc(C)cc2C)nc1NCc1ccccc1	–	100	–	–	–
CC(=O)Oc1c(C)cc(Cl)cc1C(=O)Nc1ccc([N+](=O)[O-])cc1Cl	–	100	–	–	–
CCN(CC)C(=O)c1sc2nc(-c3cccs3)cc(-c3ccc(Cl)cc3)c2c1N	–	–	–	–	–
C/C(=N\NS(=O)(=O)c1ccccc1)c1cc(Cl)cc(Cl)c1O	–	100	–	–	–
CCN1C(=O)[C@H]2[C@@H](c3ccc(C)cc3)N[C@]3(CCCN(CCC(C)C)C3=O)[C@H]2C1=O	–	·	·	–	–
COCCOC(=O)c1c(C)oc2ccc(NS(=O)(=O)c3ccccc3)cc12	–	–	–	–	–
O=C(NC(C(=O)N/N=C/c1ccccc1)c1n[nH]c(=O)c2ccccc12)c1ccccc1 (stereo unspecified)	–	–	–	–	–
O=[N+]([O-])c1ccc(S(=O)(=O)NCCS(=O)(=O)N2CCN(c3ccccc3)CC2)cc1	–	–	-29	–	–
O=C(CN1C(=O)NC(c2ccccc2)(c2ccccc2)C1=O)NC1CCCC1	–	·	–	–	–
COc1cc2c(cc1OC)C1=C(C#N)CC/C(=N\S(=O)(=O)c3cccc(Cl)c3)N1CC2	–	–	–	73	–
COc1ccc(N(Cc2ccccc2)C(=O)CSc2nnc(Cn3nnc4ccccc43)o2)cc1	–	–	–	–	–
CC(=O)c1cccc(N(C(=O)c2csnn2)C(C(=O)NC2CCCC2)c2ccccc2)c1 (stereo unspecified)	–	–	–	–	–
CC(=O)OC1COC(OC2C(O)C(C)OC(OC3C(OC4CCC5(C)C(CCC6(C)C5CC=C5C7CC(C)(C)CCC7(C(=O)O)CCC56C)C4(C)CO)OCC(O)C3O)C2O)C(O)C1OC(C)=O (stereo unspecified)	·	100	·	·	·
CCOC(=O)CCS(=O)(=O)c1nc(-c2ccccc2)cc(C(F)(F)F)n1	–	–	–	72	–
COc1ccc(NC(=O)c2ccccc2O)c(OC)c1	–	–	–	–	–
NC(=Nc1ccccc1)Nc1ccccc1	–	–	-14	–	–
O=C(NCc1ccc(F)cc1)C(c1ccc(Cl)cc1)N(C(=O)c1csnn1)C1CC1 (stereo unspecified)	–	–	–	–	–
CCN(C(=O)c1cc(S(=O)(=O)N2CCOCC2)cn1C)c1cccc(C)c1	–	100	–	–	–
CC1(C)CC[C@]2(C(=O)O)CC[C@]3(C)C(=CC[C@@H]4[C@@]5(C)CC[C@H](O)C(C)(C)[C@@H]5CC[C@]43C)[C@@H]2C1	–	–	–	–	–
CC(OC(=O)C1CC1C)C(=O)Nc1ncc(Cl)cc1Cl (stereo unspecified)	–	–	–	–	–
CC(C)OC(=O)N(C)C[C@@H]1OCc2cnnn2CCCC(=O)N([C@@H](C)CO)C[C@@H]1C	–	·	·	–	–
O=C(COc1ccccc1)Nc1nc(-c2ccncc2)cs1	34	–	–	–	–
CCOc1ccc(S(=O)(=O)NC(C)(C)C)cc1-c1nc2c(C(C)(C)C)nn(C)c2c(=O)[nH]1	–	–	-14	–	–
CCCCCCOC1(c2ccccc2)OC(=O)c2ccccc21 (stereo unspecified)	–	25	–	–	–
SMILES	hiPSC survival	ANO1 block	TMEM16A act	ABCB6 inh MLPCN	DAGLB inh
Cc1noc(C)c1NC(=O)N(C)C[C@H]1Oc2ccc(NC(=O)NC(C)C)cc2C(=O)N([C@H](C)CO)C[C@@H]1C	–	·	–	–	–
O=C(Nc1cccc(C(F)(F)F)c1)c1cccnc1NCCO	–	–	–	–	–
CCc1cc(C(=O)NNC(=S)NCc2ccccc2)cs1	–	–	–	–	–
Oc1ccccc1Nc1nc(NCc2ccccc2)c2ccccc2n1	–	100	–	–	–
Cc1ccc(-c2cc(C(=O)N/N=C/c3c[nH]c4ccccc34)[nH]n2)cc1	–	·	-5.4	–	–
CC(C)CCNC(=O)NC(=O)COC(=O)c1cc(S(=O)(=O)N2CCOCC2)ccc1N1CCCCC1	–	–	-12	–	–
CNC(=S)N/N=C/c1cc(Br)cc(Br)c1O	–	–	–	–	–
Cc1cc(C(=O)OCC(=O)Nc2cccc(S(=O)(=O)N3CCOCC3)c2)c(C)o1	–	–	-6.2	–	–
O=S(=O)(CCNCCc1ccccc1)NC1CCCCC1	–	·	·	–	–
O=C(COc1cccc2ccccc12)Nc1ccc(Cl)cc1C(=O)O	–	100	–	–	–
O=C(CNC(=O)[C@@H]1Cc2ccccc2CN1)NCc1ccco1	–	–	–	–	–
CN(Cc1ccccc1)C(=O)CN1CCN(S(=O)(=O)c2ccccc2F)CC1	26	·	·	–	–
C=CCN(C(=O)Cn1nnc2ccccc21)C(C(=O)NCCOC)c1ccc(OC)cc1OC (stereo unspecified)	–	–	-6	–	–
O=[N+]([O-])c1ccc(-c2nn(-c3ccccc3)cc2/C=N/n2c(-c3ccncc3)n[nH]c2=S)cc1	–	25	–	–	–
CC1(c2nnc(-c3cccc(Cl)c3)o2)CC(c2cccc([N+](=O)[O-])c2)=NO1 (stereo unspecified)	–	–	-27	–	–
O=C(CNC(=O)c1ccccc1)NCCCSc1ccccc1	–	·	–	–	–
CSc1ccc(CNc2ccc(Cl)cc2)cc1	–	25	–	–	–
C=CCNC(=O)C(C)N1c2cccc3cccc(c23)S1(=O)=O (stereo unspecified)	–	–	–	–	–
CC(C)c1cc(-c2cc(C(=O)Nc3ccccc3)on2)nc(NCC2CC2)n1	·	–	·	·	·
CCS(=O)(=O)N1CCN(c2ncnc3sc(C)c(C)c23)CC1	–	–	–	–	–
O=C1C(Cl)=C(Nc2ccc(O)cc2)C(=O)c2ccccc21	–	–	–	66	–
Cc1c(C(=O)Nc2nc3ccccc3[nH]2)oc2ccc(Br)cc12	–	–	-4.6	–	–
CNc1nc(SCc2ccc(C)cc2)nc2c1CCCC2	–	100	–	–	–
O=C(Nc1ccccc1)c1ccc(NCc2cccnc2)c(S(=O)(=O)N2CCOCC2)c1	–	–	-6.8	–	–
O=C(O)c1ccc(C=NN=C2c3ccccc3-c3ccccc32)cc1	–	·	-4.8	–	–
COc1cc(/C=N/Nc2nc(C)nc3c2cnn3-c2ccccc2)ccc1O	–	·	–	–	–
C/C=C(/C)C(=O)OC1CC(C)(C)C[C@H]2C3=CC[C@@H]4[C@@]5(C)CCC(O[C@@H]6O[C@@H](C(=O)O)[C@@H](O)C(O[C@@H]7OC[C@H](O)[C@@H](O)[C@@H]7O[C@@H]7OC(CO)C(O)[C@@H](O)[C@@H]7O)C6O[C@@H]6OC(CO)C(O)C(O)C6O)[C@@](C)(CO)[C@@H]5CC[C@]4(C)[C@]3(C)CC(O)[C@@]12CO (stereo partly specified)	–	·	-37	–	–
CC(C)CNS(=O)(=O)c1ccc(CCC(=O)N2CCN(Cc3ccc4c(c3)OCO4)CC2)cc1	–	100	–	–	–
O=C(O)c1ccc(S(=O)(=O)NN=Cc2c[nH]c3ccccc23)cc1	–	·	·	–	–
CCN(CC)S(=O)(=O)c1cccc(NC(=O)COC(=O)/C=C/c2cccs2)c1	–	–	–	–	–

Screening data deposited in PubChem by several laboratories.
